# Results filed as inconclusive are left out. Unmarked numbers belong to inactive results. Calls of active or inactive are those of the source. The call rests on the fitted dose curve; in most records, active means well fitted cell-killing curve with a large enough effect; inconclusive means small, poorly fitted or top-dose-only effect, or effect the other way; inactive means flat fitted curve, though single readings scatter.
# System: Tov112D
# Test: Primary qHTS to identify gynecologic anti-cancer compounds using libraries of approved drugs and bioactive compounds (AID 1345084); further: nearly all actives have a fitted effect of over 55% in size
# Settings: Gynecologic cancer cell panel viability, ATPlite luminescence, 48 h; series mostly up to 57.5 µM; activity change, negative = cytotoxicity: at the top concentration
# In short: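 In this quantitative HTS, cell killing is estimated from loss of ATP-dependent luciferase light. Cells see five compound concentrations over a 48 h exposure.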
# On the % scale 0 is the no-effect control and ±100 the full control effect; potency means the concentration at half of the fitted maximal effect.
Compound,"activity change, negative = cytotoxicity",Potency
Cc1ccccc1C(=O)c1ccc(Nc2ccc(Br)cc2N)cc1Cl,-16.9%,–
Cc1cnc(CNC(=O)c2c(=O)c3ccc(N4CCCN(C)CC4)nc3n3c2sc2ccccc23)cn1,-20.9% [at 11.6 µM],–
CCCCC(F)(F)[C@@]1(O)CC[C@H]2[C@H](CC(=O)[C@@H]2CCCCCCC(=O)O)O1,0.0832%,–
Cc1c(C(=O)Nc2ccc(N3C[C@@H](C)O[C@@H](C)C3)nc2)cccc1-c1ccc(OC(F)(F)F)cc1,-1.25%,–
CNC(=O)c1cc(Oc2ccc(NC(=O)Nc3ccc(Cl)c(C(F)(F)F)c3)c(F)c2)ccn1,-12.5%,–
C[C@@H]1C[C@H]2[C@@H]3CCC4=CC(=O)C=C[C@]4(C)[C@@]3(F)[C@@H](O)C[C@]2(C)[C@@]1(O)C(=O)CO,11.9%,–
CCCCC[C@H](O)C=C[C@H]1[C@H](O)CC(=O)[C@H]1CC=CCCCC(=O)O,2.03%,–
O=C(Nc1cccc2c(=O)cc(-c3nn[nH]n3)oc12)c1ccc(OCCCCc2ccccc2)cc1,19.8%,–
COc1ccnc(CS(=O)c2nc3ccc(OC(F)F)cc3[nH]2)c1OC (centres undefined),-2.06%,–
CN1C(=O)C(Cc2c[nH]c3ccccc23)NC1=S (centres undefined),-2.15% [at 25.3 µM],–
CNc1nc(Nc2ccc(C(=O)N3CCOCC3)cc2OC)ncc1Cl,16%,–
O[C@@H](COc1cccc2ncccc12)CN1CCN(C2c3ccccc3[C@@H]3[C@H](c4ccccc42)C3(F)F)CC1 (some centres undefined),–,inactive
NS(=O)(=O)c1cc(Cl)c(Cl)c(S(N)(=O)=O)c1,8.82%,–
NC(=O)c1ccc(N(C(N)=O)c2c(F)cccc2F)nc1-c1ccc(F)cc1F,5.76%,–
O=C(CCCN1CCN(c2ccc(F)cc2)CC1)NC1c2ccccc2CSc2ccccc21 (centres undefined),-9.1%,–
N#Cc1ccc(Oc2ccc3c(c2)COB3O)cc1,8.07%,–
CN(C)CCN(Cc1ccc(Cl)cc1)c1ccccn1,-2.51%,–
CC(C)(O)CC(=O)NCCn1ccc2ncnc(Nc3ccc(Oc4cccc(C(F)(F)F)c4)c(Cl)c3)c21,-5.42%,–
O=C(Nc1ccc(OC(F)(F)F)cc1)c1sccc1NCc1ccnc2ccccc12,-2.58%,–
CC1CCN(c2cc(N3CCN(C)CC3)ccc2NC(=O)c2cc(C#N)c[nH]2)CC1,8.84%,–
CNC(=O)c1ccc2c(C(=Nc3cccc(CN(C)C)c3)c3ccccc3)c(O)[nH]c2c1,6.11%,–
Cc1ccccc1-n1c(Cn2nc(-c3cccc(O)c3)c3c(N)ncnc32)nc2cccc(C)c2c1=O,-6.56%,–
O=C1NC(=O)C(c2cnc3ccccn23)=C1c1cn2c3c(cccc13)CN(C(=O)N1CCOCC1)CC2,-2.51%,–
Cc1ccc2c(c1)C(=O)[C@]1(O)CCN(c3ccccc3)C1=N2,-12.6%,–
Nc1[nH]nc2nnc(-c3c(-c4ccccc4)nn4ccccc34)cc12,18%,–
N#CC1(c2cccc(C(=O)Nc3cc(Oc4ccc5nc(NC(=O)C6CC6)sc5n4)ccc3F)c2Cl)CC1,–,5.62 µM (active)
COc1nccc(-c2c(-c3ccc(F)cc3)ncn2C2CCC(O)CC2)n1 (centres undefined),13.6%,–
COc1nccc(-c2c(-c3ccc(F)cc3)ncn2C2CCNCC2)n1,0.989%,–
CN1CCN(c2cccc(Nc3nc4c(-c5ccc(S(C)(=O)=O)cc5)cccn4n3)c2)CC1,-9.99%,–

# — PubChem BioAssay (NCATS)
